Measurements reported in the supplement of paper PMC10849652.
Of roughly 7,900 targets only a part is listed; those with a hit were picked by preference. About 0.6% of all pairs of compound and target were hits.

What was measured:
Experiment in all cases: log2 fold change, soluble protein after heating vs DMSO (PISA); higher = thermal stabilisation; K562 cells, 10 uM, 30 min; active = over 0.2 and 3.5 SD of the protein, either way, in both replicates (recomputed)
IRAK-1-4 Inhibitor I = compound: C1COCCN1CCN2C3=CC=CC=C3N=C2NC(=O)C4=CC(=CC=C4)[N+](=O)[O-] [IRAK-1-4 Inhibitor I]
Method in brief: (§1)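 K562 cells at 2×10^6 cells/mL were exposed to 10 μM compound for 30 min, then aliquots were heated for 3 min across 48°C-58°C, pooled, and extracted in PBS containing 0.5% NP-40 at 4°C. The supernatant after 21,000xg for 90 min was taken as soluble protein and measured by TMTpro 16plex LC-MS/MS with channel sums equalised. Thermal stability is reported relative to control samples, with values from duplicates. Fold changes are given on a log2 scale.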

ibrutinib = compound: C=CC(=O)N1CCC[C@@H](n2nc(-c3ccc(Oc4ccccc4)cc3)c3c(N)ncnc32)C1 [ibrutinib]
Method in brief: as §1

[1] = compound: CC(=O)c1cnc2ccc(-c3cc(Cl)c(O)c(Cl)c3)nc2c1N[C@H]1CC[C@H](CN(C)C)CC1
Method in brief: as §1

ralimetinib = compound: CC(C)(C)Cn1c(N)nc2ccc(-c3[nH]c(C(C)(C)C)nc3-c3ccc(F)cc3)nc21 [ralimetinib]
Method in brief: as §1

[2] = compound: CC(C)(O)CC(=O)NCCn1ccc2ncnc(Nc3ccc(Oc4cccc(C(F)(F)F)c4)c(Cl)c3)c21
Method in brief: as §1

[3] = compound: CC(C)C1=C2N=C(C=C(N2N=C1)NCC3=CC=CC=C3)NCCCCCCN
Method in brief: as §1

[4] = compound: CC(C)C[C@@H](C=O)NC(=O)[C@H](CC(C)C)NC(=O)[C@H](CC(C)C)NC(=O)OCc1ccccc1
Method in brief: as §1

pinometostat = compound: CC(C)N(C[C@H]1O[C@@H](n2cnc3c(N)ncnc32)[C@H](O)[C@@H]1O)[C@H]1C[C@@H](CCc2nc3cc(C(C)(C)C)ccc3[nH]2)C1 [pinometostat]
Method in brief: as §1

[5] = compound: CC1=C(C(CC(=O)N1)C2=CC=C(C=C2)C(F)(F)F)C(=O)NC3=C(C=C4C(=C3)C=NN4)F
Method in brief: as §1

[6] = compound: CC1=C(C2=C(C=C1)C(=O)C3=CC=CC=C3N2CCCN)C
Method in brief: as §1

[7] = compound: CC1=C(C=C(C=C1)NC(=O)C2=CC(=CC=C2)C(C)(C)C#N)NC3=CC4=C(C=C3)N=CN(C4=O)C
Method in brief: as §1

[8] = compound: CC1=C(C=C(C=C1)NC(=O)C2=CC(=CC=C2)N(C)C)NC(=O)C3=CC=C(C=C3)O
Method in brief: as §1

[9] = compound: CC1=CC=C(C=C1)SC2=C3C=C(SC3=CN=C2)C(=O)N
Method in brief: as §1

[10] = compound: CC1=NC(=CC=C1)C2=C(N=C(N2)C(C)(C)C)C3=CC4=NC=CN=C4C=C3
Method in brief: as §1

Nexturastat A = compound: CCCCN(Cc1ccc(C(=O)NO)cc1)C(=O)Nc1ccccc1 [Nexturastat A]
Method in brief: as §1

vemurafenib = compound: CCCS(=O)(=O)Nc1ccc(F)c(C(=O)c2c[nH]c3ncc(-c4ccc(Cl)cc4)cc23)c1F [vemurafenib]
Method in brief: as §1

[11] = compound: CCCS(=O)(=O)Nc1ccc(F)c(C(=O)c2c[nH]c3ncc(Cl)cc23)c1F
Method in brief: as §1

[12] = compound: CCCc1cc(C)[nH]c(=O)c1CNC(=O)c1cc(-c2ccnc(N3CCN(C)CC3)c2)cc2c1cnn2C(C)C
Method in brief: as §1

givinostat = compound: CCN(CC)Cc1ccc2cc(COC(=O)Nc3ccc(C(=O)NO)cc3)ccc2c1 [givinostat]
Method in brief: as §1

barasertib = compound: CCN(CCCOc1ccc2c(Nc3cc(CC(=O)Nc4cccc(F)c4)[nH]n3)ncnc2c1)CCOP(=O)(O)O [barasertib]
Method in brief: as §1

Measured: log2 fold change

POTEI (UniProt P0CG38)
Chain of UniProt P0CG38 (P0CG38 whole entry, looked up): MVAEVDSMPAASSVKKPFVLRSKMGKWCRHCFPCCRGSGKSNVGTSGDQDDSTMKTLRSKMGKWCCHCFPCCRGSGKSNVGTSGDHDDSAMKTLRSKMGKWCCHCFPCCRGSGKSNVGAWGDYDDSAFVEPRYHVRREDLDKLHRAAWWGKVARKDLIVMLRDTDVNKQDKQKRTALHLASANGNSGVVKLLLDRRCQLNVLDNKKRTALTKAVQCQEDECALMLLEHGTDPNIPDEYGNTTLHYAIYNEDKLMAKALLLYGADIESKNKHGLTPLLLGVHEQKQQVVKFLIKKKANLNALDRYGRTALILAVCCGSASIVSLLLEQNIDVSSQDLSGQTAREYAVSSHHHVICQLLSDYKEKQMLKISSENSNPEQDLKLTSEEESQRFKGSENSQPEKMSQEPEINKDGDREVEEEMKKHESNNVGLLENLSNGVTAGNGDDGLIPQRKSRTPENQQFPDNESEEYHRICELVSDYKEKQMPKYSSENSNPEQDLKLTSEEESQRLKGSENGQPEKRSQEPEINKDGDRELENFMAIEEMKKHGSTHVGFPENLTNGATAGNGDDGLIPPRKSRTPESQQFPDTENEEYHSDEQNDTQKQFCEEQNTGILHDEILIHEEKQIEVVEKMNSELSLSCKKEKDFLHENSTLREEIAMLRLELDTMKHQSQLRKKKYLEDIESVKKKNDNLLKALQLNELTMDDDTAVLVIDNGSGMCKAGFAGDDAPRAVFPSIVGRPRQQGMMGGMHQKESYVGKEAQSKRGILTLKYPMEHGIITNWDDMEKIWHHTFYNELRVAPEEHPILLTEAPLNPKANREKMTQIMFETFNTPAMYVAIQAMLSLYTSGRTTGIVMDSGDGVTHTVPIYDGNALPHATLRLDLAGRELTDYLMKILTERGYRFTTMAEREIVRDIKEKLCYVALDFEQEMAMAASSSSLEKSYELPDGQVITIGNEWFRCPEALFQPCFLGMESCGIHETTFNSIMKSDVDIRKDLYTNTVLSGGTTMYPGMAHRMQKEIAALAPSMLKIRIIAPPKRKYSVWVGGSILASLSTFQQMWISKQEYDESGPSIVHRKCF
inactive: IRAK-1-4 Inhibitor I -0.176 | ibrutinib 0.046 | [1] 0.052 | ralimetinib 0.003 | [2] 0.015 | [3] 0.059 | [4] -0.025 | pinometostat -0.179 | [5] 0.021 | [6] 0.012 | [7] 0.056 | [8] -0.035 | [9] -0.012 | [10] 0.052 | Nexturastat A -0.071 | vemurafenib 0.08 | [11] 0.014 | [12] -0.072 | givinostat -0.018 | barasertib 0

PSMD5 (UniProt Q16401)
Chain of UniProt Q16401 (Q16401 whole entry, looked up): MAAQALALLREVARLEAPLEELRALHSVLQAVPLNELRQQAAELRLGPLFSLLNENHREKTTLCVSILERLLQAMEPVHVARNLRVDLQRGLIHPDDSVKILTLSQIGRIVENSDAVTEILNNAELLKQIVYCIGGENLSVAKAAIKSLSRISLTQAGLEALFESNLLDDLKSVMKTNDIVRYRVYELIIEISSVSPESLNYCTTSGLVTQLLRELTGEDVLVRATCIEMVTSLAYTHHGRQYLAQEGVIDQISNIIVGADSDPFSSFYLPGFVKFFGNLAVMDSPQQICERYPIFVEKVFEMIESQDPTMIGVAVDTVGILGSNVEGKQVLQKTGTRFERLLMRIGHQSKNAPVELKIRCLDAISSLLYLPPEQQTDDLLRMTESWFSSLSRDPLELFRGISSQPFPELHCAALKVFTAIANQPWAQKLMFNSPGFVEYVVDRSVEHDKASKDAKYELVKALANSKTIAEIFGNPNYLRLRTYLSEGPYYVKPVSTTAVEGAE
inactive: IRAK-1-4 Inhibitor I 0.04 | ibrutinib -0.004 | [1] 0.047 | ralimetinib -0.013 | [2] -0.033 | [3] -0.106 | [4] -0.061 | pinometostat -0.003 | [5] 0 | [6] -0.042 | [7] -0.009 | [8] -0.001 | [9] 0.023 | [10] 0.027 | Nexturastat A -0.01 | vemurafenib 0.015 | [11] 0.047 | [12] 0.003 | givinostat -0.007 | barasertib 0.027

PPID (UniProt Q08752)
Chain of UniProt Q08752 (Q08752 whole entry, looked up): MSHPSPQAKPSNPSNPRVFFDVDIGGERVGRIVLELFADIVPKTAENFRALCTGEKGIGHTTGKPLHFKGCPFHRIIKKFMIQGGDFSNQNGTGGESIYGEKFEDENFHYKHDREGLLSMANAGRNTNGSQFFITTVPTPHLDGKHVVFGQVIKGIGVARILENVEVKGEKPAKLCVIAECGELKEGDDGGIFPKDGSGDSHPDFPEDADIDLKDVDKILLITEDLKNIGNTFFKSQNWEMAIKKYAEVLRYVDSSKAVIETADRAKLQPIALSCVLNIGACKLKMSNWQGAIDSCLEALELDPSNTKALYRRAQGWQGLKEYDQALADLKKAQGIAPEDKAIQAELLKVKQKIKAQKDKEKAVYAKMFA
inactive: IRAK-1-4 Inhibitor I -0.141 | ibrutinib -0.057 | [1] -0.013 | ralimetinib 0.103 | [2] -0.152 | [3] -0.238 | [4] 0.053 | pinometostat 0.105 | [5] -0.006 | [6] 0.022 | [7] 0.011 | [8] -0.047 | [9] 0.091 | [10] 0.005 | Nexturastat A 0.008 | vemurafenib 0.097 | [11] 0.105 | [12] 0.104 | givinostat 0.122 | barasertib 0.057

PML (UniProt P29590)
Chain of UniProt P29590 (P29590 whole entry, looked up): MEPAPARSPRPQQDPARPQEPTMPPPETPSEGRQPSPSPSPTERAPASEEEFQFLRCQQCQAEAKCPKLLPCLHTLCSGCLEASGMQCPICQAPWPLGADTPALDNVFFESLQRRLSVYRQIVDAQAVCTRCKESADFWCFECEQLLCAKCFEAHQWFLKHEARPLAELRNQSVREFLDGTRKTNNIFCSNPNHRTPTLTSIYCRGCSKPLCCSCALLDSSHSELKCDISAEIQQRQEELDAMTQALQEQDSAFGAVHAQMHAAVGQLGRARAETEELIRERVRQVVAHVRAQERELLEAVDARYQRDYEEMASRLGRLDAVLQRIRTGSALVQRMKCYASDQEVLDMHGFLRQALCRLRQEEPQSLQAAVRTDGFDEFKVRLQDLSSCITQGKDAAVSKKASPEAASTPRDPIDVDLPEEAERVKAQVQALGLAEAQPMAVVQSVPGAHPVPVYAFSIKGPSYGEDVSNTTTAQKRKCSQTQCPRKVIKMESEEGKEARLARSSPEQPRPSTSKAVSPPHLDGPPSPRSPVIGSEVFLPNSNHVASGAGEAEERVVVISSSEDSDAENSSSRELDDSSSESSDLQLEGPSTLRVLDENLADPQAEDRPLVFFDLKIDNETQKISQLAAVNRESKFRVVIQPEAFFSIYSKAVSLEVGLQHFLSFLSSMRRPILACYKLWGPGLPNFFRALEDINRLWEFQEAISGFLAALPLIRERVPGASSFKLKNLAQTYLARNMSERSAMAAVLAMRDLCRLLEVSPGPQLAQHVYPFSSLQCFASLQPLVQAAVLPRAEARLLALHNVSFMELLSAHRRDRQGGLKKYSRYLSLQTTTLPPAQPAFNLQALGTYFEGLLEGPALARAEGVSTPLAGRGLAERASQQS
inactive: IRAK-1-4 Inhibitor I 0.031 | ibrutinib 0.006 | [1] 0.052 | ralimetinib 0.045 | [2] 0.012 | [3] -0.025 | [4] -0.05 | pinometostat -0.021 | [5] 0.07 | [6] -0.035 | [7] -0.024 | [8] -0.001 | [9] -0.009 | [10] -0.02 | Nexturastat A -0.002 | vemurafenib -0.044 | [11] 0.018 | [12] -0.007 | givinostat -0.014 | barasertib 0.01

PRKAB2 (UniProt O43741)
Chain of UniProt O43741 (O43741 whole entry, looked up): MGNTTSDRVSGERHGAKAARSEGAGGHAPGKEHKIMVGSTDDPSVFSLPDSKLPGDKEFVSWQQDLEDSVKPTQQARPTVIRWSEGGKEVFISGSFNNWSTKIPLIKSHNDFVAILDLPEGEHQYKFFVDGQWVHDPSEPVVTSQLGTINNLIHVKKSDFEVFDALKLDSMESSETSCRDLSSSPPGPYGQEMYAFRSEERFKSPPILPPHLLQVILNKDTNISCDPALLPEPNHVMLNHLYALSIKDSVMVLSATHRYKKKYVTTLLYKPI
inactive: IRAK-1-4 Inhibitor I 0.003 | ibrutinib 0.054 | [1] -0.115 | ralimetinib 0.223 | [2] -0.117 | [3] -0.028 | [4] -0.175 | pinometostat -0.065 | [5] 0.032 | [6] -0.053 | [7] 0.122 | [8] -0.015 | [9] 0.106 | [10] 0.118 | Nexturastat A -0.079 | vemurafenib 0.074 | [11] 0.177 | [12] -0.18 | givinostat 0.027 | barasertib 0.067

PRKACA (UniProt P17612)
inactive: IRAK-1-4 Inhibitor I 0.023 | ibrutinib -0.011 | [1] -0.038 | ralimetinib -0.01 | [2] 0.01 | [3] 0.008 | [4] 0.005 | pinometostat -0.06 | [5] -0.07 | [6] -0.034 | [7] -0.002 | [8] -0.008 | [9] -0.023 | [10] 0.043 | Nexturastat A 0.099 | vemurafenib 0.015 | [11] 0.019 | [12] -0.019 | givinostat 0.006 | barasertib -0.008

PSMD7 (UniProt P51665)
Chain of UniProt P51665 (P51665 whole entry, looked up): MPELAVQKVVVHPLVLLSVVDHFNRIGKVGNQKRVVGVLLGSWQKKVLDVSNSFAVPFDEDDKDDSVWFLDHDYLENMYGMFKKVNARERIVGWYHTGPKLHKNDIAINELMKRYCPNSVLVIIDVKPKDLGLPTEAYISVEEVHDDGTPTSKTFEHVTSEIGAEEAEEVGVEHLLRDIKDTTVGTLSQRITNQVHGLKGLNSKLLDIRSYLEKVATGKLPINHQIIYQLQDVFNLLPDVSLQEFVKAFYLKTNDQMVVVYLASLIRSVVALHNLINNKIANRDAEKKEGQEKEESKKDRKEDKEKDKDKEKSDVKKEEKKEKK
active: [4] -0.216
inactive: IRAK-1-4 Inhibitor I 0.055 | ibrutinib -0.006 | [1] 0.028 | ralimetinib 0.01 | [2] 0.057 | [3] 0.019 | pinometostat 0.066 | [5] 0.034 | [6] -0.029 | [7] -0.011 | [8] -0.005 | [9] -0.047 | [10] -0.038 | Nexturastat A 0.145 | vemurafenib -0.073 | [11] -0.029 | [12] 0.045 | givinostat -0.03 | barasertib -0.05

PYGL (UniProt P06737)
Chain of UniProt P06737 (P06737 whole entry, looked up): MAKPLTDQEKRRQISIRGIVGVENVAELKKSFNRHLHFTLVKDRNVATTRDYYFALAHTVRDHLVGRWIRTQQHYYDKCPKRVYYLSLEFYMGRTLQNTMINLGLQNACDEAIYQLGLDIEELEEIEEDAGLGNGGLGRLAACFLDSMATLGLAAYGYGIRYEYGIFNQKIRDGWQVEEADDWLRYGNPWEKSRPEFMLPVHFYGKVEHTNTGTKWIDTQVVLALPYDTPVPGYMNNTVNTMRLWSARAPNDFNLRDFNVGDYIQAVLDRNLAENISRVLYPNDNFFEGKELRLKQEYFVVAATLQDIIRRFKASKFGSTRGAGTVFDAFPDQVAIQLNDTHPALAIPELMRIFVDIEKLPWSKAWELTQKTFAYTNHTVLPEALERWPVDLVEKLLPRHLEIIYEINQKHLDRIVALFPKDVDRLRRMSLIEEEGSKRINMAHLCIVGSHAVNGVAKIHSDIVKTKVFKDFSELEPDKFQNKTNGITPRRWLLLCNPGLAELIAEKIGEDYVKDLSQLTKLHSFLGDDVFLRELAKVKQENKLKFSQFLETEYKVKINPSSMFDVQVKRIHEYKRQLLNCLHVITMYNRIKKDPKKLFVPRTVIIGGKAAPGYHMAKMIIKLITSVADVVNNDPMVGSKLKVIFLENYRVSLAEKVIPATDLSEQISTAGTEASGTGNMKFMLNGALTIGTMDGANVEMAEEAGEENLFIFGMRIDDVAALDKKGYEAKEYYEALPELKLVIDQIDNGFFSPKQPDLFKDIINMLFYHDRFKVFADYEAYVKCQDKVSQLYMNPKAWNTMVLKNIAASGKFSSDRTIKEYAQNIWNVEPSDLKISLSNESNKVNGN
inactive: IRAK-1-4 Inhibitor I 0.004 | ibrutinib 0.033 | [1] -0.143 | ralimetinib -0.038 | [2] 0.055 | [3] 0.068 | [4] -0.031 | pinometostat -0.007 | [5] 0.019 | [6] 0.021 | [7] -0.105 | [8] 0.011 | [9] 0.011 | [10] 0.006 | Nexturastat A -0.018 | vemurafenib -0.009 | [11] 0.003 | [12] -0.015 | givinostat 0.012 | barasertib -0.01
